The values below come from PubChem BioAssay (NCATS).

Test [1] has as its target Estrogen receptor (Homo sapiens) (UniProt P03372). Nature of the test: qHTS assay for small molecule antagonists of estrogen receptor alpha signaling (AID 588513; active = well fitted curve in the direction sought with a large enough effect in the signal ratio, with a control signal flat, not every such curve was filed as active; the % refers to the signal ratio; also: % is scaled to controls: 0 for no effect and ±100 for the full control effect). To be noted: ER-alpha-UAS-bla HEK293, beta-lactamase ratio, antagonist mode; series mostly up to 76.9 µM. The procedure, abridged:
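Fluorescence from CCF4 substrate after 2 h at room temperature gave reporter activity; cells had been exposed to compound and 0.5nM 17-beta-estradiol for 18 h at 37 C. Hill-equation fitting yielded IC50 and maximal response.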

The target is the same in test [2]. Nature of the test: qHTS assay for small molecule agonists of estrogen receptor alpha signaling (AID 588514; calls by dose curve;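 also: 0% = vehicle only and 100% = reference agonist; nearly all actives have a fitted effect of over 70% in size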). The note with it: ER-alpha-UAS-bla HEK293, beta-lactamase ratio, 18 h; series mostly up to 76.8 µM. An outline of the steps: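 ER-alpha-UAS-bla GripTite HEK293 cells, 5000/well in 2% charcoal/dextran-stripped FBS medium, treated with compound titrations 18 h at 37 C. CCF4 beta-lactamase read by fluorescence after 2 h RT; normalised to 20 nM 17-beta-estradiol (100%) and DMSO (0%), Hill fit for EC50 and efficacy.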
On the technique in general: In qHTS, concentration-response curves come from the screen itself.

Test [3] addresses Glucocorticoid receptor (Homo sapiens) (UniProt P04150). Put plainly: qHTS assay for small molecule agonists of glucocorticoid receptor signaling (AID 588532; active = well fitted curve in the direction sought with a large enough effect in the signal ratio, with a control signal flat; the % refers to the signal ratio;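 also: 100% = dexamethasone at 0.1 µM and 0% = DMSO only wells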). To be noted: HeLa MMTV-bla, beta-lactamase ratio, agonist, 18 h; stronger effect = higher value; percent of dexamethasone control, DMSO zero. The procedure, abridged: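 MMTV-bla HeLa beta-lactamase reporter cells in 1% charcoal/dextran FBS medium, compounds up to 92 uM for 18 h at 37 C, CCF4 readout; normalized to 0.1 uM dexamethasone (100%), EC50 and efficacy from Hill fits.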

Test [4] shares this target. Nature of the test: qHTS assay for small molecule antagonists of glucocorticoid receptor signaling (AID 588533; active = well fitted inhibition curve with a large enough effect in the signal ratio, with a control signal flat, not every such curve was filed as active; the % refers to the signal ratio;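 also: cells stimulated with 2 nM dexamethasone as agonist; % is scaled to controls: 0 for no effect and ±100 for the full control effect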). To be noted: HeLa MMTV-bla, GRE beta-lactamase ratio, antagonist mode, 18 h; series mostly up to 76.8 µM. The procedure, abridged:
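Antagonist-mode qHTS: compound titrations added to GRE-bla HeLa cells, then dexamethasone 2 nM final; 18 h, 37 C. CCF4 FRET fluorescence normalized to dexamethasone and DMSO; IC50 from Hill fit.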

A short description of test [5]: qHTS assay for small molecule antagonists of peroxisome proliferator-activated receptor delta signaling (AID 588535; active = well fitted inhibition curve with a large enough effect in the signal ratio, with a control signal flat, not every such curve was filed as active; the % refers to the signal ratio;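 as to max response: cells co-treated with a PPAR-delta agonist as stimulator during compound exposure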). To be noted: HEK293T PPARd-UAS-bla, beta-lactamase FRET ratio, 18 h; 460 nm channel. The procedure, abridged: (§1)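 Antagonist-mode beta-lactamase reporter (GeneBLAzer PPAR-delta-UAS-bla) in HEK293T cells, 2% charcoal/dextran FBS, 4000 cells/well. Compound titrations, 18 h at 37 C; CCF4 ratio read, IC50 and efficacy from Hill fits.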

For test [6], the target named is Peroxisome proliferator-activated receptor delta (Homo sapiens) (UniProt Q03181). The test is described as above. The note with it: HEK293T PPARd-UAS-bla, beta-lactamase FRET ratio, 18 h; series mostly up to 76.7 µM. The procedure, abridged:
as §1

Test [7] is described as follows: qHTS assay for small molecule agonists of retinoid X receptor alpha signaling (AID 588544; calls by dose curve;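 as to activation: 0% = DMSO basal wells and 100% = reference agonist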). To be noted: HEK293T RXRa-UAS-bla, beta-lactamase reporter, 18 h; 530 nm emission.
The target of test [8] is Retinoic acid receptor RXR-alpha (Homo sapiens) (UniProt P19793). The test is described as above. The note with it: HEK293T RXRa-UAS-bla, beta-lactamase reporter, 18 h; series mostly up to 76.7 µM.
Chain of Retinoic acid receptor RXR-alpha (Homo sapiens) (P19793 whole entry, looked up): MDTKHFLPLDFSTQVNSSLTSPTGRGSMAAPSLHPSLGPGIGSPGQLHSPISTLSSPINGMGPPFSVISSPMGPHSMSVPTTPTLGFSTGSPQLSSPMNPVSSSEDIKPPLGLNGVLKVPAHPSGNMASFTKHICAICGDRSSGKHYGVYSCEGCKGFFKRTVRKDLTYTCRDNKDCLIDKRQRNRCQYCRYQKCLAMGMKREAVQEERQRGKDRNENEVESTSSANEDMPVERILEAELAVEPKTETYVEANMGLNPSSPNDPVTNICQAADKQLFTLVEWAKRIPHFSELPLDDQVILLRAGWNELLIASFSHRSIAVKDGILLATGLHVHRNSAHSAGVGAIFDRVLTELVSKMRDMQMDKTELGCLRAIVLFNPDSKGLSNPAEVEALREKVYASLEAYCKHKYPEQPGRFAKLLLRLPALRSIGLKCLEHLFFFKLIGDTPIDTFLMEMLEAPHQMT
Test [9] concerns the target Thyroid hormone receptor beta (Homo sapiens) (UniProt P10828). Put plainly: qHTS assay for small molecule agonists of thyroid hormone receptor beta signaling (AID 588545; calls by dose curve). To be noted: TR-UAS-bla GripTite HEK 293, beta-lactamase ratio, agonist mode, 18 h; series mostly up to 76.7 µM. An outline of the steps: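 In this cell-based screen, titrated compounds act on HEK 293 cells held in medium with 2% charcoal/dextran FBS, NEAA and pyruvate for 18 hrs at 37 C. Responses are expressed relative to T3 (10 nM) as 100% and basal DMSO as 0%.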

Test [10] in a line: qHTS assay for small molecule antagonists of retinoid X receptor alpha signaling (AID 588546; active = well fitted inhibition curve with a large enough effect in the signal ratio, with a control signal flat, not every such curve was filed as active; the % refers to the signal ratio;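 also: cells stimulated with 9-cis-retinoic acid as agonist; % is scaled to controls: 0 for no effect and ±100 for the full control effect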). To be noted: HEK293T RXRa-UAS-bla, beta-lactamase ratio, antagonist mode; measured here: W530 green channel, cytotoxicity proxy. The procedure, abridged:
(§2)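 Beta-lactamase reporter inhibition, read as CCF4 fluorescence ratio (ex 405, em 460/530 nm) after 2 h at RT. HEK293T UAS-bla cells, 2500/well, were stimulated with 9-cis-RA at 500 or 100 nM final alongside test compound for 18 h at 37 C.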

The target in test [11] is Retinoic acid receptor RXR-alpha (Homo sapiens) (UniProt P19793). Described as above. To be noted: HEK293T RXRa-UAS-bla, beta-lactamase ratio, antagonist mode. The procedure, abridged:
as §2

Test [12] in a line: qHTS assay for small molecule activators of the nuclear factor-kappa B (NF-kB) signaling pathway (AID 651749; active = well fitted activation curve with a large enough effect in the signal ratio; the % refers to the signal ratio; also: % of control where 0% means no effect). The note with it: NF-kB-bla ME-180 cells, beta-lactamase FRET ratio, 16 h; activation: stronger effect = higher value. An outline of the steps:
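NF-kB-bla ME-180 cells carrying a beta-lactamase reporter under an NF-kB response element, 2,000 cells/well, exposed to compound for 16 hr at 37C; FRET-based beta-lactamase fluorescence read-out of pathway activation.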

For test [13], the target named is Peroxisome proliferator-activated receptor alpha (Homo sapiens) (UniProt Q07869). Put plainly: qHTS assay for small molecule agonists of the peroxisome proliferator-activated receptor alpha (PPARalpha) signaling pathway (AID 651778). Also: % of control where 0% means no effect. To be noted: PathHunter PPARalpha complementation, chemiluminescence, 6 h; max response: stronger effect = higher value. An outline of the steps: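 Enzyme-fragment complementation assay in which ligand-bound PPARalpha translocates and forms an active enzyme that generates chemiluminescence. Cells were plated overnight, exposed to compound for 6 hr at 37 C, and then given detection reagent for 60 min at room temperature.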
Chain of Peroxisome proliferator-activated receptor alpha (Homo sapiens) (Q07869 whole entry, looked up, the tested form may be a part): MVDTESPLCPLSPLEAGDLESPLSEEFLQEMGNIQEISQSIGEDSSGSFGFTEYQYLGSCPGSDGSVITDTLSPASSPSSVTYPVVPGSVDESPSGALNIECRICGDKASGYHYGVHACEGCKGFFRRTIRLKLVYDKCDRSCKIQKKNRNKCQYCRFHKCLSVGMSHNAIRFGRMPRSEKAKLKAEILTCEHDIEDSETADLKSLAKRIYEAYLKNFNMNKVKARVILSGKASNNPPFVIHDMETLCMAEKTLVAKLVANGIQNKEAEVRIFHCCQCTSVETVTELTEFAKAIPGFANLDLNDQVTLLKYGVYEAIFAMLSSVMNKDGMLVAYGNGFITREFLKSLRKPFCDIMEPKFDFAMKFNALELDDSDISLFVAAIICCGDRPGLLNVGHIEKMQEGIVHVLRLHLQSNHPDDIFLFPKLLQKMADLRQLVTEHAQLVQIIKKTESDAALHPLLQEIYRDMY

Test [14] is described as follows: qHTS assay for small molecule agonists of the antioxidant response element (ARE) signaling pathway measured by Nrf2-dependant transcriptional activity (AID 720636; active = well fitted curve in the direction sought with a large enough effect in the repeat runs; an effect the other way counts as inactive or inconclusive; also: % of control where 0% means no effect). To be noted: ARE-luc HepG2, Nrf2 luciferase reporter, 16 h; series mostly up to 92.4 µM. An outline of the steps: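 Cells: ARE-luc HepG2 with Nrf2-responsive luciferase. Medium contained 1% dialyzed FBS. Compound exposure lasted 16 hr at 37 C and 5% CO2, followed by ONE-Glo luciferase detection.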

The nature of test [15]: qHTS assay for small molecule agonists of the antioxidant response element (ARE) signaling pathway measured by Nrf2-dependant transcriptional activity - cell viability counter screen (AID 720653; active = well fitted curve in the direction sought with a large enough effect in the repeat runs; an effect the other way counts as inactive or inconclusive; also: % is scaled to controls: 0 for no effect and ±100 for the full control effect). The note with it: ARE-bla HepG2 viability, CellTiter-Glo ATP luminescence, 16 h; max response: stronger effect = lower value. An outline of the steps:
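ARE-bla HepG2 cells treated with compounds for 16 h at 37C; this counter screen measures viability as intracellular ATP by CellTiter-Glo luminescence after 30 min at room temperature.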

A short description of test [16]: qHTS assay for cell viability of HEK293 cells (AID 743288). Also: % is scaled to controls: 0 for no effect and ±100 for the full control effect; nearly all actives have a fitted effect of over 50% in size. To be noted: ATP luminescence (CellTiter-Glo), 18 h; max response: stronger effect = lower value. The procedure, abridged:
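HEK293 parental, 2,000 cells/well; ≥5 h pre-incubation 37 C; pintool compound addition; 18 h, 37 C; CellTiter-Glo 30 min RT; luminescence read.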

Test [17] is described as follows: qHTS assay for cell viability of the p53RE-bla HCT-116 cell line (AID 743292). Also: % is scaled to controls: 0 for no effect and ±100 for the full control effect; nearly all actives have a fitted effect of over 55% in size. The note with it: p53RE-bla HCT-116 viability, ATP luminescence, 16 h; series mostly up to 95 µM. The procedure, abridged: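 HCT-116 p53RE-bla cells seeded 4,000/well; 5 h at 37 C; compound (DMSO) added; 16 h at 37 C; CellTiter-Glo added, 30 min RT; luminescence read.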
Test [18] has as its target Nuclear receptor subfamily 1 group I member 2 (Rattus norvegicus) (UniProt Q9R1A7). Nature of the test: qHTS assay for small molecule activators of the rat pregnane X receptor (rPXR) signaling pathway (AID 651751; call rule not given here; also: 0% is about no effect). To be noted: rPXR reporter cells, luciferase (One-Glo), 24 h.
Test [19] can be described thus: qHTS assay for environmental chemicals that activate the Aryl hydrocarbon Receptor (AhR) signaling pathway (AID 651777). Also: % of control where 0% means no effect; nearly all actives have a fitted effect of over 15% in size. To be noted: 1A2-DRE human hepatoma cells, luciferase, 24 h; activation: stronger effect = higher value. The procedure, abridged:
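1A2-DRE human hepatoma reporter line; 1,200 cells/well; cmpd or DMSO 24 h, 37 C/5% CO2; One-Glo 30 min RT; luciferase lum.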

The nature of test [20]: qHTS assay for small molecule activators of the human pregnane X receptor (PXR) signaling pathway (AID 720659; call rule not given here; also: 0% is about no effect). To be noted: DPX-2 HepG2 CYP3A4-luciferase, 24 h; series mostly up to 92.3 µM.

Results filed as inconclusive are left out. The source made the active and inactive calls. Unless noted, calls follow the shape of the dose curve; as a rule, active = well fitted curve in the direction sought with a large enough effect; inconclusive = small, poorly fitted or top-dose-only effect, or another doubt; inactive = no such curve, though single readings can be large; an effect the other way counts as inactive or inconclusive.

Chain of Estrogen receptor (Homo sapiens) (P03372 whole entry, looked up): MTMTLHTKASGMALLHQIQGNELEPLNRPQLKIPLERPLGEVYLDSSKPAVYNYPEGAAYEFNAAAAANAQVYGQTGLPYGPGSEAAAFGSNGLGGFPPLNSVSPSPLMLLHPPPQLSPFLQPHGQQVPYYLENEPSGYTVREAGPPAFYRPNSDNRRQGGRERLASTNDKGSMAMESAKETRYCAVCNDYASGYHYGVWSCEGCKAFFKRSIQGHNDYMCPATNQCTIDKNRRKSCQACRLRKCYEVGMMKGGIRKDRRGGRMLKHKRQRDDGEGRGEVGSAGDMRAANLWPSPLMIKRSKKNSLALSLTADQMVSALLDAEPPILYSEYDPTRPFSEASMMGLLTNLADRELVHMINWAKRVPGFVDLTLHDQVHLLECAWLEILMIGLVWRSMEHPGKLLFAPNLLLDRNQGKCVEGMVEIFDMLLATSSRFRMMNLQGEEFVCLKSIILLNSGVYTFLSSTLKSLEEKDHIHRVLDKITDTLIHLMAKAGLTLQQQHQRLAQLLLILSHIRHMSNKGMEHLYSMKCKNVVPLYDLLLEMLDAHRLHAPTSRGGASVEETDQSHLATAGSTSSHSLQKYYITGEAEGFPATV
Chain of Peroxisome proliferator-activated receptor delta (Homo sapiens) (Q03181 whole entry, looked up): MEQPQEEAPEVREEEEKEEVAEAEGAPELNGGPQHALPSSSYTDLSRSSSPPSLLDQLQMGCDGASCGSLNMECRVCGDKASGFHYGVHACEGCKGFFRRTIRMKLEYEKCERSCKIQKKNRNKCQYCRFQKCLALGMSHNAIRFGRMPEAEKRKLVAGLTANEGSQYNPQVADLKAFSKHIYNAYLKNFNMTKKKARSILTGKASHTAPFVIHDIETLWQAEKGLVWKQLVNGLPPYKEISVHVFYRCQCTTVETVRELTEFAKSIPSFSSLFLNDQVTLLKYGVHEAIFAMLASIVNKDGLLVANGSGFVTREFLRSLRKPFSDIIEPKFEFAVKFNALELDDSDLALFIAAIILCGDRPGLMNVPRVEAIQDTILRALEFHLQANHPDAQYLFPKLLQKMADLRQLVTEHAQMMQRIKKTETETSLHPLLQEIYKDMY
Chain of Glucocorticoid receptor (Homo sapiens) (P04150 whole entry, looked up): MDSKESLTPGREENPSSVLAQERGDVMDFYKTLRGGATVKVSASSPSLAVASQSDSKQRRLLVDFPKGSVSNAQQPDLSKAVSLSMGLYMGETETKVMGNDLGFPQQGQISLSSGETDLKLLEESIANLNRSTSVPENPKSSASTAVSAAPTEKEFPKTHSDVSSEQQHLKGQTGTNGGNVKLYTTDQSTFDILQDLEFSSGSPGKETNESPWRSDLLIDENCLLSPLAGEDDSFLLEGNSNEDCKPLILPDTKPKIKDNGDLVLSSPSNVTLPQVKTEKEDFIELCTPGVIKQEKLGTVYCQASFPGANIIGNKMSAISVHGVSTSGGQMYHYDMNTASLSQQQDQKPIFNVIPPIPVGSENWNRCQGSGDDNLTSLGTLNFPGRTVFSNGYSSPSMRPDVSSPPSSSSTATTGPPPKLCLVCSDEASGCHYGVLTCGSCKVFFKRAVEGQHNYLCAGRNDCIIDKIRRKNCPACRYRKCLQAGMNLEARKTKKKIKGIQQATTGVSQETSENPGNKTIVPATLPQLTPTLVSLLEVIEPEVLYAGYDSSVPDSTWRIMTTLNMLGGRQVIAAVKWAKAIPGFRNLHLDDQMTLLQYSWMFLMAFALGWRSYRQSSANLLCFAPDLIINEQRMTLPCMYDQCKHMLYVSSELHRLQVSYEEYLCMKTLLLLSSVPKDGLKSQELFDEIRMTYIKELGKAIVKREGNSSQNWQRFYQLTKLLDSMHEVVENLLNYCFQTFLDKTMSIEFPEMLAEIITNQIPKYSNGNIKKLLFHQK
Chain of Nuclear receptor subfamily 1 group I member 2 (Rattus norvegicus) (Q9R1A7 whole entry, looked up): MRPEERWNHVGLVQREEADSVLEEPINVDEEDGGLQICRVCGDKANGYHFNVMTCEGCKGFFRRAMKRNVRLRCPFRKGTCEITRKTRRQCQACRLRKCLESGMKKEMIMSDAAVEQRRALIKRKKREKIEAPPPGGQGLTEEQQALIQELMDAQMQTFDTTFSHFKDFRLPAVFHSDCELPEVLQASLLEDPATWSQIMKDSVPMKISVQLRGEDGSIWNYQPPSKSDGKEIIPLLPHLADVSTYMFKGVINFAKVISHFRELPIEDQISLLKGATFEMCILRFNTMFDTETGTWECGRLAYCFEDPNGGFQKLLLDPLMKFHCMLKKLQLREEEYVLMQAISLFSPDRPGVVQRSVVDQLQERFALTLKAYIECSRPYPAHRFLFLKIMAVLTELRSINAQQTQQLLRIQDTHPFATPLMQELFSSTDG
Chain of Thyroid hormone receptor beta (Homo sapiens) (P10828 whole entry, looked up): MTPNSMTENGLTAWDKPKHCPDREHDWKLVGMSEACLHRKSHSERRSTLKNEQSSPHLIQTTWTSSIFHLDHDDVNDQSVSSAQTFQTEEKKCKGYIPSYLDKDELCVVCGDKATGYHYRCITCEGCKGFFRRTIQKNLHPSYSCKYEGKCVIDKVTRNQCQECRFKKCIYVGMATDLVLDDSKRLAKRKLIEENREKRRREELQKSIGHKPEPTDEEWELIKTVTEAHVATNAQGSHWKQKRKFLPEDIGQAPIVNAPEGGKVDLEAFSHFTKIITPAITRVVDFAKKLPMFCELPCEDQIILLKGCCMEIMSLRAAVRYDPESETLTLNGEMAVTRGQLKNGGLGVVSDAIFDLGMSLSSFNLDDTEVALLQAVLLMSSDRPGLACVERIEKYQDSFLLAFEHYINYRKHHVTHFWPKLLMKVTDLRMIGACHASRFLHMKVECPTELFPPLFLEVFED

As for `CCCCOCCOCCOC(=O)CCCCC(=O)OCCOCCOCCCC`, the Potency entry in [1], in [2], in [4], in test [6], in test [8] and in test [9] was “inactive” each time. Moreover, the Potency entry in test [14] and in test [17] was “inactive” in each case. Moreover, the activation in test [3] was -7.36% (inactive); in test [12], -0.225% (inactive). Moreover, the max response in [5] is 22.3%; in test [7], -9.1%; in [10] it was -1.41%; in test [11], 5.79% (inactive); in test [13], 3.34% (inactive); in [15] it was -2.75% (inactive). For the same molecule, the max response in test [16] is -4.73% (inactive); in [18] it was -6.4% (inactive).

In the case of `Cl[Si](Cl)(c1ccccc1)c1ccccc1`, the Potency result in [1], in [2], in [4], in test [6], in test [8] and in test [9] was “inactive” throughout. Moreover, the Potency result in test [14] and in [17] was “inactive” in each case. In addition, the activation is 0.877% (inactive) in [3] and -1.05% (inactive) in [19]. For the same molecule, the max response is 5.91% in [5]; -17.4% in [7]; -8.47% in test [10]; -0.846% (inactive) in test [11]; 5.98% (inactive) in test [13].

`CCC/C(=N\OCC)C1=C(O)CC(O)(CC(C)S(=O)(=O)CC)CC1=O` (configuration not stated): the Potency result in test [1], in test [2], in test [4], in test [6], in test [8] and in [9] was “inactive” throughout. Besides, the Potency entry in test [14] and in test [17] was “inactive” in each case. Further, the activation in [3] is -6.04% (inactive); in test [12] it was -2.79% (inactive); in [19], 3.19% (inactive). Moreover, the max response in test [5] is 9.67%; in [7] it was -16.2%; in test [10] it was -7.24%; in test [13], -0.0131% (inactive); in test [16], -1.14% (inactive); in test [18], 2.09% (inactive). In test [20], the result was inactive.

On to `Cn1c(=O)[nH]c(=O)n(C2CCCCC2)c1=O`, for which the Potency entry in test [1], in test [2], in test [4], in test [8], in test [9] and in test [14] was “inactive” each time. Besides, the Potency entry in test [17] is “inactive”. Moreover, the activation is 12.5% (inactive) in [3], -1.18% (inactive) in [12] and -1.1% (inactive) in [19]. Moreover, the max response was -3.38% in [7]; -9.26% in test [10]; 5.47% (inactive) in [11]; -0.628% (inactive) in test [13]; -7.06% (inactive) in test [16]; 1.25% (inactive) in [18]. The molecule was called inactive in test [20].

As to `NCCCCCCCCCCCC(=O)O`, the Potency result in test [1], in test [2], in [4], in [6], in [8] and in test [9] was “inactive” each time. In addition, the Potency result in test [14] and in test [17] was “inactive” throughout. Further, the figures for the activation in test [3], in test [12] and in test [19] were 8.75% (inactive), -0.832% (inactive) and -1.28% (inactive), respectively. Besides, the max response was 20.5% in [5]; -5.4% in test [7]; -12% in test [10]; 2.61% (inactive) in test [11]; -1.44% (inactive) in [13]; 4.58% (inactive) in [15]. The max response in test [18] was -0.534% (inactive). For the same molecule, the result in test [20] was inactive.
